Molecules are shown by their SMILES. Values joined by “and” are separate entries in the source; they are usually repeats but may differ in a detail not shown here. Equal values may be shown once. Inconclusive results are not listed. Active and inactive are the calls of the source.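 Rule for the calls, unless noted: active = normalized viability below 100% at a tested concentration; inactive = the rest.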

A word on the viability: it is a read-out of living cells in per cent, often relative to untreated cells.

Assay [1] is described as follows: SU-DIPG-VI glioma cell viability, MIPE4.0 library, CellTiter-Glo luminescence, qHTS (AID 1347066; cut-off not given, nearly all actives have AC50 up to about 30 µM;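 note: cells exposed to compound for 48 hours before readout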). The conditions noted are these: CellTiter-Glo ATP luminescence. (In general: ATP-based viability assays read luminescence as a measure of living cells.)
A short description of assay [2]: survival rescue of mitochondrial mutant cells in low glucose, primary screen, MELAS cybrids, Rieske KO mouse fibroblasts, CellTiter-Glo (AID 1508586;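 active = mean z-score across replicates of 1.96 or higher in either the MELAS or the Rieske mutant cell line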;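 note: z relative to plate mean and SD of compound and empty wells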).
For assay [3], the target named is NAD(+) hydrolase SARM1 (Homo sapiens) (UniProt Q6SZW1). In words: SARM1 TIR NADase inhibitors, cell lysate, NAD-Glo luminescence (AID 1508614;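 active = compound whose remaining NAD level is above about 45 nM, limit read from the data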;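 note: higher remaining NAD means stronger inhibition of SARM1 NADase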). The conditions noted are these: SAM-TIR HEK293T lysate NADase, at 1 µM, stronger effect = higher value.
NAD(+) hydrolase SARM1 (Homo sapiens), sequence (Q6SZW1 whole entry, looked up, the tested form may be a part): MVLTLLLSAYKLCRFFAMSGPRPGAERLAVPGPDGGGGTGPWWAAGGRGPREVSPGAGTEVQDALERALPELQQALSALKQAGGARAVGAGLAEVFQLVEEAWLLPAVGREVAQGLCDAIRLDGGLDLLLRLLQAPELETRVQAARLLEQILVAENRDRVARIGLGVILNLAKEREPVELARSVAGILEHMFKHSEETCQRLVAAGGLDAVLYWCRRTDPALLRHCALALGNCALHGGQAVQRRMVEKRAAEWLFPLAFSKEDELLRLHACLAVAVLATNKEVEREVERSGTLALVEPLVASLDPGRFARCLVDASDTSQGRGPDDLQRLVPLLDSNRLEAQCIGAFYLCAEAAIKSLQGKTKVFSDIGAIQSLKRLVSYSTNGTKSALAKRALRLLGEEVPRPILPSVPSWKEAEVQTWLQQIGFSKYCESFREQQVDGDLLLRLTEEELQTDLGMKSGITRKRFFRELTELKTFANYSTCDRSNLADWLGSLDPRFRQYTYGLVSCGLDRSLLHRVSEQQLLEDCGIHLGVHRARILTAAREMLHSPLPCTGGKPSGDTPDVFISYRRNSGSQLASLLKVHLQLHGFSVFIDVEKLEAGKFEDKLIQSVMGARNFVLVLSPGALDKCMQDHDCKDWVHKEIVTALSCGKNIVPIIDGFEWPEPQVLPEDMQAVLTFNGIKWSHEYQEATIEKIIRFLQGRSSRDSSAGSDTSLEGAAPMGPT
In assay [4] the target is Mitogen-activated protein kinase 7 (Homo sapiens) (UniProt Q13164). In words: ERK5 transactivation activators in reporter cells, primary screen, cell-based, HTS (AID 1508626;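 active = luciferase signal above three times the same-plate solvent-only control wells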;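 note: luciferase driven by Gal4-ERK5 fusion binding five Gal4 sites before minimal TATA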). The conditions noted are these: HeLa Gal4-ERK5 transactivation, 18 h, at 5 µM, stronger effect = higher value.
Mitogen-activated protein kinase 7 (Homo sapiens), sequence (Q13164 whole entry, looked up, the tested form may be a part): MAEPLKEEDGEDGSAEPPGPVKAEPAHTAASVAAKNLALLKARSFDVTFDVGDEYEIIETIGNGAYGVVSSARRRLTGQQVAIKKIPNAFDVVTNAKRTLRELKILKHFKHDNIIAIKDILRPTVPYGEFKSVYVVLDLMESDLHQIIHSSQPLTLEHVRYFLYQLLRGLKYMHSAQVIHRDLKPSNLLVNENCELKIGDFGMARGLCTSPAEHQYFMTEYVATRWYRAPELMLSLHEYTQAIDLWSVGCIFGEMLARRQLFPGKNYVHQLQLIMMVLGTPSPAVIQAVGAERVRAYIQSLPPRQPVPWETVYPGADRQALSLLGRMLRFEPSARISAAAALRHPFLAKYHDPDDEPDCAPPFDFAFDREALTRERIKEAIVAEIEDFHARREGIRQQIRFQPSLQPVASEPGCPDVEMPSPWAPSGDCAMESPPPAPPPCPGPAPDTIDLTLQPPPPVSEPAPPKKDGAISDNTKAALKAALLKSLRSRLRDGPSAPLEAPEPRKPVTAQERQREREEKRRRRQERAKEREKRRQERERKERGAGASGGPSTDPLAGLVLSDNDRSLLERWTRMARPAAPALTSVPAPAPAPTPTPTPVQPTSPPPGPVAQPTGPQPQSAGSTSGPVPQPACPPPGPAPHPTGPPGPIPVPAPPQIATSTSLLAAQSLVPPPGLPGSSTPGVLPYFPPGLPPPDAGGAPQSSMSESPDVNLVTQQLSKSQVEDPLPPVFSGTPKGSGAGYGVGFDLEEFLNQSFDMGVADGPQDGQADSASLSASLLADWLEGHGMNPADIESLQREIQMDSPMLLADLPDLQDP
Assay [5] can be described thus: SU-DIPG-XXV glioma cell viability, MIPE5.0 library, qHTS (AID 1347068; cut-off not given, nearly all actives have IC50 up to about 30 µM). For orientation: qHTS replaces the single test concentration by a dilution series.
The nature of assay [6]: sensitizers of A549 cells to miR-34 induction, primary screen, imaging, A549 dox-inducible miR-34, nuclei and caspase counts (AID 1347080;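 active = compounds whose cell count with miR-34 switched on is under 0.7 times the count with it off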). The settings on record: A549 miR-34 inducible, Hoechst nuclei count, 48 h.
The nature of assay [7]: modifiers of HSF1 nuclear foci, imaging, Selleck Cancer Library (AID 1347162; in the data active = plate-normalised HSF1 focus index below about 0.46). The settings on record: human cells, at 10 µM; SSMD: measured here: HSF1 foci SSMD mean; cell count: measured here: cell number; plate-normalised HSF1 focus index: stronger effect = lower value.
The nature of assay [8]: ovarian cancer cell viability with rucaparib, profiling panel, oncology-focused library, rucaparib conditional (AID 1508598). The settings on record: patient-derived ovarian cancer cells, CellTiter-Glo viability, 144 h, stronger effect = lower value.
A short description of assay [9]: viability rescue of complex I mutant cybrids, primary screen, cell-based, galactose medium, ATP luminescence (AID 1645843;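 active = z-score of at least 1.8 in each of two replicates, scored against plate mean and spread of sample wells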;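 note: positive z means more ATP and so rescue of galactose-driven cybrid death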). The conditions noted are these: complex I mutant cybrid cells, 72 h, stronger effect = higher value.
The mark [10] stands for this setting: MELAS cybrid survival, CellTiter-Glo 48 h, stronger effect = higher value.
Where [11] appears, read: Rieske KO mouse fibroblast survival, CellTiter-Glo 72 h.
Setting [12] is: stronger effect = lower value, cell number ratio, induced over uninduced.
The mark [13] stands for this setting: measured here: relative caspase fold change +Dox/-Dox.
Where [14] appears, read: measured here: total cells with miR-34 induction, stronger effect = lower value.
Setting [15] is: measured here: total cells without miR-34 induction.

Consider `COc1cc2nc(N3CCN(C(=O)C4CCCO4)CC3)nc(N)c2cc1OC` (stereo unspecified), for which the call in assay [1] was inactive. Besides, the z-score in assay [2] (setting [10]) is -0.37 (inactive) and 0.933 (inactive) and -0.482 (inactive); in [2] (setting [11]), 0.344 and 0.726 and -1.05. In addition, the remaining NAD in [3] is 10 nM (inactive). For the same compound, the luciferase signal in assay [4] is 64 AU (inactive).

On to `Cc1cccc(N(C)C(=S)Oc2ccc3ccccc3c2)c1`, for which the call in assay [1] and in assay [5] was inactive. The fold change in assay [6] (setting [12]) is 0.98 (inactive) and 0.897 (inactive) and 0.793 (inactive); in assay [6] (setting [13]), 1.24 and 1.29 and 1.54. For the same compound, the cell count is 8090 and 8100 and 9280 in assay [6] (setting [14]); 8260 and 9020 and 11700 in assay [6] (setting [15]). The z-score in assay [2] (setting [10]) is -0.305 (inactive) and 0.185 (inactive); in assay [2] (setting [11]), 0.765 and 0.376. In addition, the remaining NAD in assay [3] is 10 nM (inactive). Moreover, the luciferase signal in [4] was 112 AU (inactive).

`CC(c1cc2ccccc2s1)N(O)C(N)=O` (stereo unspecified): the call in [1] was inactive. In [7], this compound registered an SSMD of 2.48. This compound also displayed a cell count in assay [7] of 7010. For the same compound, the plate-normalised HSF1 focus index in [7] is 1.14 (inactive). Besides, the z-score was -0.393 (inactive) and -0.528 (inactive) and -0.827 (inactive) in assay [2] (setting [10]); 0.713 and 0.986 and 1.26 in assay [2] (setting [11]); 0.465 (inactive) and 0.63 (inactive) in assay [9]. The viability is 111% (inactive) in assay [8] (at 0.000305 µM, OCI-C5x cells, with rucaparib 10 µM, 100% = cells with rucaparib alone); 124% (inactive) in assay [8] (at 0.000305 µM, OCI-C5x cells, without rucaparib); 77.5% (active) in assay [8] (at 0.000305 µM, OCI-P5x cells, with rucaparib 20 µM, 100% = cells with rucaparib alone); 83.5% (active) in assay [8] (at 0.000305 µM, OCI-P5x cells, without rucaparib); 98.9% (active) in [8] (at 0.00122 µM, OCI-C5x cells, with rucaparib 10 µM, 100% = cells with rucaparib alone); 121% (inactive) in assay [8] (at 0.00122 µM, OCI-C5x cells, without rucaparib). In addition, the viability in assay [8] (at 0.00122 µM, OCI-P5x cells, with rucaparib 20 µM, 100% = cells with rucaparib alone) is 61% (active); in [8] (at 0.00122 µM, OCI-P5x cells, without rucaparib), 79.9% (active); in [8] (at 0.00488 µM, OCI-C5x cells, with rucaparib 10 µM, 100% = cells with rucaparib alone), 128% (inactive); in assay [8] (at 0.00488 µM, OCI-C5x cells, without rucaparib), 122% (inactive); in assay [8] (at 0.00488 µM, OCI-P5x cells, with rucaparib 20 µM, 100% = cells with rucaparib alone) it was 48.8% (active); in assay [8] (at 0.00488 µM, OCI-P5x cells, without rucaparib), 63.4% (active). For the same compound, the viability in assay [8] (at 0.0195 µM, OCI-C5x cells, with rucaparib 10 µM, 100% = cells with rucaparib alone) is 119% (inactive); in assay [8] (at 0.0195 µM, OCI-C5x cells, without rucaparib), 125% (inactive); in assay [8] (at 0.0195 µM, OCI-P5x cells, with rucaparib 20 µM, 100% = cells with rucaparib alone) it was 47.6% (active); in assay [8] (at 0.0195 µM, OCI-P5x cells, without rucaparib), 63.9% (active); in assay [8] (at 0.0781 µM, OCI-C5x cells, with rucaparib 10 µM, 100% = cells with rucaparib alone) it was 103% (inactive); in assay [8] (at 0.0781 µM, OCI-C5x cells, without rucaparib) it was 125% (inactive). In addition, the viability in assay [8] (at 0.0781 µM, OCI-P5x cells, with rucaparib 20 µM, 100% = cells with rucaparib alone) was 97.3% (active); in [8] (at 0.0781 µM, OCI-P5x cells, without rucaparib), 118% (inactive); in assay [8] (at 0.313 µM, OCI-C5x cells, with rucaparib 10 µM, 100% = cells with rucaparib alone), 113% (inactive); in assay [8] (at 0.313 µM, OCI-C5x cells, without rucaparib), 121% (inactive); in [8] (at 0.313 µM, OCI-P5x cells, with rucaparib 20 µM, 100% = cells with rucaparib alone), 115% (inactive); in assay [8] (at 0.313 µM, OCI-P5x cells, without rucaparib) it was 123% (inactive). Also, the viability in assay [8] (at 1.25 µM, OCI-C5x cells, with rucaparib 10 µM, 100% = cells with rucaparib alone) was 109% (inactive); in assay [8] (at 1.25 µM, OCI-C5x cells, without rucaparib) it was 124% (inactive); in assay [8] (at 1.25 µM, OCI-P5x cells, with rucaparib 20 µM, 100% = cells with rucaparib alone), 106% (inactive); in assay [8] (at 1.25 µM, OCI-P5x cells, without rucaparib), 124% (inactive); in [8] (at 5 µM, OCI-C5x cells, with rucaparib 10 µM, 100% = cells with rucaparib alone), 113% (inactive); in assay [8] (at 5 µM, OCI-C5x cells, without rucaparib), 129% (inactive). The viability was 105% (inactive) in [8] (at 5 µM, OCI-P5x cells, with rucaparib 20 µM, 100% = cells with rucaparib alone) and 116% (inactive) in [8] (at 5 µM, OCI-P5x cells, without rucaparib). Moreover, in assay [3], the remaining NAD was 10 nM (inactive). Besides, the luciferase signal in [4] is 36 AU (inactive).

For the compound `CC(C)(Sc1cc(C(C)(C)C)c(O)c(C(C)(C)C)c1)Sc1cc(C(C)(C)C)c(O)c(C(C)(C)C)c1`, the outcome in [1] and in [5] was inactive. Moreover, the fold change is 0.81 (inactive) and 0.886 (inactive) and 0.877 (inactive) in [6] (setting [12]); 1.96 and 0.704 and 3.16 in [6] (setting [13]). For the same compound, the cell count in assay [6] (setting [14]) was 8410 and 8070 and 11000; in [6] (setting [15]), 10400 and 9110 and 12500. The z-score in assay [2] (setting [10]) was -0.245 (inactive) and 0.14 (inactive); in assay [2] (setting [11]), -0.773 and -0.118. The remaining NAD in assay [3] is 10 nM (inactive). In addition, the luciferase signal in assay [4] was 40 AU (inactive).

For the origin of these results see PubChem BioAssay.
